Sampled rows, rich in hits. Any-hit rate of the full collection: about 5.4%.
PfM18AAP inh: PfM18AAP inhibitors, malaria aminopeptidase, primary screen, biochemical, QFRET, recombinant enzyme; hit rate 1.2% among 290,000; inhibition, % at 7.35 µM; H-Glu-NHMec fluorogenic cleavage; M18 aspartyl aminopeptidase (Plasmodium falciparum 3D7);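 active means inhibition above the campaign mean inhibition over all tested compounds plus 3 SD, cut at about 28% in these data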
SMARCA2 act: SMARCA2 (BRM) function activators, primary screen, cell-based, luminescence, high throughput. MG213 cells, MMTV-luciferase reporter, dexamethasone, overnight. activation, % at 9.1 µM. AID 652017, 2013. hit rate 1% among 370,000; in the data active means activation above about 7.8%
ALR inh: inhibitors of human ALR sulfhydryl oxidase, primary screen, biochemical, H2O2 detection, HRP-luminol luminescence, single point; FAD-linked sulfhydryl oxidase ALR (Homo sapiens), P55789; purified ALR, DTT oxidation; inhibition, % (no concentration beside the values); hit rate 3.8% among 290,000; AID 485317, 2010;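 active means mean replicate inhibition above about 79%, with every replicate also reaching it, limit read from the data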
Target sequence (P55789 whole entry, looked up): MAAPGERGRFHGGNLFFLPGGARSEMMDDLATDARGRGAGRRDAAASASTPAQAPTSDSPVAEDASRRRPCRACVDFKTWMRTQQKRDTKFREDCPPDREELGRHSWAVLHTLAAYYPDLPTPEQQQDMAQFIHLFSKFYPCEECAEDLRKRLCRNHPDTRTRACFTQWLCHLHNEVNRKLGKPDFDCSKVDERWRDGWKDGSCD
beta cell repl: inducers of MIN6 beta-cell proliferation, primary screen, ATP luminescence, uHTS | MIN6 cells proliferation, ATPlite luminescence, 48 h; cells starved in 0.2% serum; 100% = growth in 10% serum | proliferation, % at 10 µM | hit rate 0.29% among 330,000 | AID 2380, 2010;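 active means compounds whose signal lies at least 3.5 SD above the mean of all wells on their plate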
Exocytosis inh: LAMP-1 surface exposure blockers, TALL-104 cells – cell-based, flow cytometry, MLPCN library, primary screen. TALL-104 LAMP-1 surface exposure; cells stimulated with thapsigargin and PMA. hit rate 0.66% among 360,000. inhibition, % at 10 µM;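 active means inhibition above about 55%, limit read from the data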
JMJD2C inh: inhibitors of GASC-1 histone demethylase, primary screen, biochemical, fluorescence, DELFIA europium | Lysine-specific demethylase 4C (Homo sapiens), Q9H3R0 | GST-JMJD2C(1-420) H3K9me3 demethylation | inhibition, % at 2.35 µM | hit rate 0.069% among 330,000 | AID 2099, 2009;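 active means more than half of a compound's replicate wells show inhibition beyond 50%, single wells judged on their own value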;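 further: signal counts dimethyl H3K9 product captured on neutravidin plate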
Target sequence (Q9H3R0 1-420 limits assumed): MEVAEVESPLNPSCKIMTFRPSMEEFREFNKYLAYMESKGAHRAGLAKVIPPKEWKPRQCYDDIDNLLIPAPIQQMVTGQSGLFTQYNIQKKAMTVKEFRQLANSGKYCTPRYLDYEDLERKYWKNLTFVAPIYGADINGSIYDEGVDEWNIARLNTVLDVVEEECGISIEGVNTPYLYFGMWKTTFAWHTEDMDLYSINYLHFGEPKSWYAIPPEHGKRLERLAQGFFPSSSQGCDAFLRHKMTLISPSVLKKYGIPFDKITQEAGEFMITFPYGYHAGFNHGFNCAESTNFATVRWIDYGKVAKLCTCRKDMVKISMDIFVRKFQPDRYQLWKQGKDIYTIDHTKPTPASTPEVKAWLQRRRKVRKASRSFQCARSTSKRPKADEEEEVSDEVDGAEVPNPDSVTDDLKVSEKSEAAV
Numbers stand for hits; n = inactive; x = no result given.

SMILES	PfM18AAP inh	SMARCA2 act	ALR inh	beta cell repl	Exocytosis inh	JMJD2C inh
COC(=O)c1c(NC(=O)CCc2ccc(C)o2)sc(C)c1C	n	n	97.1	n	n	n
c1coc(-c2nnc3n2N=C(c2ccc4c(c2)OCO4)CS3)c1	x	n	x	x	x	x
COc1cccc(C(O)c2ncc(-c3ccccc3Cl)[nH]2)c1 (configuration not stated)	x	n	x	x	n	x
CN(CC(=O)NCCN1CCN(c2ccccc2)CC1)S(=O)(=O)c1ccc2c(c1)CCC(=O)N2	n	n	98	n	n	n
CCCOc1ccc(CSC2=NCCN2)cc1[N+](=O)[O-]	n	n	99	n	n	n
COc1cccc(NC(=S)NNC(=O)CCn2cc([N+](=O)[O-])cn2)c1	n	n	83	n	n	n
COC(=O)[C@]12C[C@H](CC(=O)NCCCN3CCCC3=O)C(=O)N(Cc3ccc(Cl)cc3Cl)C1=C[C@H](C1CCCC1)O[C@@H]2C	x	n	x	x	x	x
O=C(c1oc2ccccc2c1N1CCCCC1)N1CCCCC1	n	n	99	n	n	n
Cc1cc[n+](-c2[nH]c(=O)sc2/C=N/NC([S-])=Nc2ccccc2)cc1	31	n	n	n	n	n
CCNc1nc(=S)nc(NCc2ccccc2)[nH]1	n	n	n	n	x	n
COc1ccccc1-n1c(SC)nc2c(sc(=S)n2-c2ccccc2)c1=O	n	n	x	n	n	n
CN(Cc1ccccc1)S(=O)(=O)c1cccc(C(=O)OCc2ccccc2Cl)c1	x	n	x	x	x	x
CCOc1cc(N2CCOCC2)c(OCC)cc1NC(=O)CSc1n[nH]c(N)n1	n	n	n	n	n	n
COc1ccc(N2CCN(c3n[nH]c(N)n3)CC2)cc1	n	n	98	n	n	n
Cc1ccnc(SCC(=O)N2CCN(c3ccccc3)CC2)n1	n	n	98	n	n	n
COC(=O)Nc1ccc(SCC(=O)c2ccccc2)cc1	n	n	99	n	n	n
C/C(CC(=O)Nc1ccc(N(C)C)cc1)=N\NC(=O)c1cnccn1	n	n	99	n	n	n
Clc1ccc(NCc2cccnc2)cc1	n	n	99	n	n	n
CC(=O)N1CCc2cc(Br)c(S(=O)(=O)CCC(=O)N3CCN(c4ccccn4)CC3)cc21	x	n	x	x	x	x
CCc1nnc(N2C(=O)c3ccc(Oc4ccc([N+](=O)[O-])cc4)cc3C2=O)s1	n	n	93	n	n	n
O=C(Nc1ccc(Nc2ccccc2)cc1)c1ccc(Br)o1	n	n	99	n	n	n
Nc1ccc(-c2nc3c(Cl)cc(N)cc3[nH]2)cc1	n	n	99	n	n	n
Cc1ccc2c(=O)cc(C(=O)Nc3ccc(S(=O)(=O)Nc4onc(C)c4C)cc3)oc2c1	n	n	97	n	n	n
CCOC(=O)[C@]12CCCC=C1N(CCC1=CCCCC1)C(=O)[C@H](CC(=O)N1CCN(C(=O)C3CC3)CC1)C2	x	n	x	x	n	x
Cc1ccccc1-c1nc(CS(=O)(=O)CC(=O)NCCCN2CCCC2=O)c(C)o1	n	n	n	n	n	n
SMILES	PfM18AAP inh	SMARCA2 act	ALR inh	beta cell repl	Exocytosis inh	JMJD2C inh
Cc1c(C(=O)c2ccc(F)cc2F)c2ccccn2c1CCc1ccccn1	x	n	x	x	n	x
O=C1CSC(c2cccs2)N1c1nncs1 (configuration not stated)	x	n	x	x	x	x
C[C@@H](NC(=O)[C@@H]1CCCN1C(=O)[C@@H]1CCCN1)c1ccccc1	x	n	x	x	n	x
C/C(=N\Nc1nc(C)cc(C)n1)c1ccc(C)o1	n	n	91	n	n	n
S=c1[nH]nc(-c2ccccn2)n1/N=C/c1ccc(Br)s1	n	n	96	n	n	n
Oc1ccc(N=Nc2ccc(Br)cc2)c(O)c1	n	n	98.9	n	n	n
CC(C)(C)c1ccc(S(=O)(=O)N2CCCC2C(=O)N2CCc3ccccc3C2)cc1 (configuration not stated)	x	n	x	x	x	x
O=C(CSc1c2c(nc3ccc(Cl)cc13)CCCC2)NCCCN1CCOCC1	n	n	97.7	n	n	n
COc1ccc(-c2cn3ccccc3n2)cc1	n	n	n	n	n	n
COCCN(C(=O)COC(=O)CSc1ccc2ccccc2c1)c1c(N)n(Cc2ccccc2)c(=O)[nH]c1=O	x	n	98.2	n	n	n
O=C(OCC(=O)N1CCN(S(=O)(=O)c2ccccc2)CC1)c1ccc([N+](=O)[O-])o1	n	n	n	n	n	n
CC(=O)c1ccc2c(c1)Nc1ccccc1S2	n	n	n	n	n	n
COc1ccccc1CCn1cnc(-c2cccc(Cl)c2)c1CC(C)C	x	n	x	x	x	x
CCCCCCCCN1C(=O)[C@@H](CC(=O)NCCCOCCCC)C[C@@]2(C(=O)OC)C1=C[C@H](C(C)(C)C)O[C@@H]2C	x	n	x	x	x	x
Cc1ccc(-c2ccccc2NC(=O)CS(=O)CC(=O)Nc2ccc(C)c(Cl)c2)o1 (configuration not stated)	n	n	99	n	n	n
Cc1noc(NS(=O)(=O)c2ccc(NC(=O)c3cc4ccccc4o3)cc2)c1C	x	n	x	n	n	n
CN(C)c1ccc(CN2CCCC(O)C2)cc1 (configuration not stated)	n	n	97	n	n	n
COc1ccc(N2CCN(c3ccc(N)cc3C#N)CC2)cc1	n	n	86	n	n	n
CC(=N)c1c(O)c2ccccc2oc1=O	n	n	n	n	n	n
COCCCNC(=O)C[C@H]1C[C@@]2(C(=O)OC)C(=C[C@H](C3CCCC3)O[C@@H]2C)N(Cc2cccc3ccccc23)C1=O	x	n	x	x	x	x
Cc1cc(O)cc(=O)n1-c1cc(F)c(F)c(F)c1	x	n	x	x	x	x
CC(C)C[C@@H](CO)N1Cc2nnn(Cc3ccccc3)c2-c2ccccc2S1(=O)=O	x	n	x	x	x	x
CC1=C(C(=O)Nc2cc(-c3cccc(F)c3)[nH]n2)C2(CCCCC2)OC1=O	n	n	86	n	n	n
Cc1cc(=O)n(-c2ccc(O)cc2)[nH]1	n	n	99	n	n	n
COc1ccc2cc(C3C(C#N)=C(N)OC(C)=C3C(C)=O)c(Cl)nc2c1 (configuration not stated)	n	n	96.0	n	n	n
COc1cccc(C(=O)N[C@@H](CC(C)C)C(=O)N2CCC[C@H]2C(=O)NCc2ccccc2)c1	x	n	x	x	x	x
N#Cc1c(N2CCCC2)nc(N)c2c(N)nc(N3CCCC3)cc12	n	n	n	n	60	n
O=C(NS(=O)(=O)c1ccccc1[N+](=O)[O-])[C@H]1O[C@@H](n2ccc(=O)[nH]c2=O)[C@H](O)[C@@H]1O	x	n	x	x	x	x
N#Cc1c(NC(=O)c2cccc(S(=O)(=O)Nc3ccc(C(=O)O)cc3)c2)sc2c1CCCC2	n	n	89	n	n	n
Cc1noc(NS(=O)(=O)c2ccc(NC(=O)c3cnc4n(c3=O)CCS4)cc2)c1C	n	n	99	n	n	n
